This is a sample that favours compounds with a hit; in the whole collection about 6.5% have one here.
Vaccinia Venus – vaccinia inhibition (Venus reporter) | Vaccinia virus Venus reporter expression, fluorescence | Potency, µM (titrated, usually from 36.5 µM), hits mostly inhibitors | hit rate 0.46% among 330,000 | AID 720580; calls by dose curve; tested in A549 cells; also: nearly all actives have a fitted effect of over 30% in size
Vaccinia mCherry – inhibitors of vaccinia virus infection (mCherry reporter signal); Vaccinia virus mCherry reporter infection, fluorescence; Potency, µM (top dose mostly 36.5 µM), most hits filed as inhibitors; hit rate 0.63% among 310,000; AID 720579; calls by dose curve; tested in A549 cells; also: nearly all actives have a fitted effect of over 35% in size
HCMV inh – human cytomegalovirus inhibition; activity change, negative = inhibition, % at 57.5 µM; hit rate 4.5% among 410,000; HFF cells, HCMV-luciferase reporter, 72 h; active compounds read low; AID 1259415; in the data active = activity change below about -60%; inconclusive = no clear call, values can overlap the other calls; inactive = above about -39%
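Cell-based, HFFs, 1000 cells/well, 16 h 37C; cpds in DMSO + HCMV-luc, MOI 1 PFU/cell; 72 h 37C; OneGlo luminescence after 5 min RT; norm. to buffer vs Salinomycin 10uM.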
FMDV antiviral – blocks foot and mouth disease virus; FMDV antiviral cell-based qHTS; Potency, µM (doses to about 57.9 µM), actives largely listed as inhibitors; hit rate 1.2% among 410,000; AID 1159524; calls by dose curve; tested in HEK293T cells; also: read-out not given here; nearly all actives have a fitted effect of over 45% in size
Marburg entry inh – blocks Marburg virus binding to or entry into cells; Marburg virus pseudotyped entry inhibition, cell reporter; hit rate 1.8% among 300,000; AID 540276; Potency, µM (top dose mostly 37.8 µM), hits mostly inhibitors; calls by dose curve; tested in HEK293 cells
Lassa entry inh – Lassa virus entry inhibition | Lassa virus pseudotype entry inhibition, cell reporter | AID 540256 | Potency, µM (series often up to 37.9 µM), hits mostly inhibitors | hit rate 1.2% among 300,000; calls by dose curve; tested in HEK293 cells; also: nearly all actives have a fitted effect of over 50% in size
Numbers stand for hits; . = inactive; ? = inconclusive; / = not tested or not shown; ! = not active in a repeat.

SMILES	Vaccinia Venus	Vaccinia mCherry	HCMV inh	FMDV antiviral	Marburg entry inh	Lassa entry inh
CCCNC(=O)c1ccc(Cn2cc(-c3ccc(C)cc3)ncc2=O)cc1	/	/	.	/	/	/
COc1ccc(-c2csc(N3CCN(S(=O)(=O)c4ccc5c(c4)NC(=O)CO5)CC3)n2)cc1	/	/	-88	?	/	/
CC(=O)N1c2ccc(S(=O)(=O)N3CCC(C(=O)Nc4ccc(C)cn4)CC3)cc2CC1C (stereo not given)	/	/	-80	?	/	/
Cn1c(-c2ccccc2)cnc1SCC(=O)N1CCCCC1	.	/	.	16µM	?	3.5µM
COc1ccc(C2(O)CCN(CC(=O)Nc3nc(-c4ccccc4)cs3)CC2)cc1	.	?	.	28µM	?	?
COc1cccc(-c2nnc(-c3ccccc3NC(=O)c3cccc(C(F)(F)F)c3)o2)c1	.	.	.	.	.	.
c1cc2c(cc1-c1[nH]ncc1CN1CC3C[C@@H]4CC1C[C@H](C3)C4)OCO2	.	.	-69.4	.	.	.
COC(=O)C1=C2CCCO[C@H]2[C@@H]2[C@@H](C)[C@H](OC)c3ccccc3[C@@H]12	/	/	/	/	.	/
COCc1[nH]nc2c1[C@@H](c1ccc(OC)cc1)C(C#N)=C(N)O2	/	/	/	/	.	/
Cc1sc2nc(C3CC3)nc(N3CCN(C(=O)c4ccc(F)cc4)CC3)c2c1C	.	.	-81	.	?	?
CCOC(=O)c1ccccc1NC(=O)Cn1c(=O)n(CCC(=O)N2CCc3ccccc3C2)c(=O)c2ccccc21	.	.	.	.	?	?
Cc1cc(C(=O)N/N=C/c2cc(Br)ccc2OC(=O)c2ccc(Br)cc2)n[nH]1	/	/	/	/	.	/
O=C(Nc1ccc(Cl)c(Cl)c1)Nc1ccc(N2CCCC2)c(S(=O)(=O)Nc2ccccc2Cl)c1	11µM	13µM	-99	.	?	8.9µM
COc1ccc(CCNC(=O)c2c(C)nn(-c3ccccc3)c2Cl)cc1OC	.	.	.	?	.	?
COC(=O)C1=C(C(=O)OC)SC2(S1)C(C(=O)OC)=C(C(=O)OC)Sc1c2ssc1=O	7.1µM	7.1µM	-77	32µM	?	11µM
COc1cc(CCCN2CCNC[C@@H]2c2ccccc2)cc(OC)c1OC	.	.	-72	.	/	/
Cc1ccc(S(=O)(=O)N(CC(=O)N2CCCCCC2)c2ccccc2F)cc1	.	.	-62	.	.	10µM
CC(=O)c1cnc2nc(SCc3ccc(Cl)cc3)nn2c1C	.	.	.	.	.	.

Screening data deposited in PubChem by National Center for Advancing Translational Sciences (NCATS).
